Data reported in PubChem BioAssay (NCATS).
Values without a mark were called inactive. Results filed as inconclusive are left out. Entries that show only a call come without a potency. Active and inactive are the calls of the source. Calls follow the shape of the dose curve; as a rule, active = well fitted curve in the direction sought with a large enough effect; inconclusive = small, poorly fitted or top-dose-only effect, or another doubt; inactive = no such curve, though single readings can be large or run the other way.

Legend:
[1] = biological target: T1, Hexokinase-4 (Homo sapiens) + Glucokinase regulatory protein (Homo sapiens) (UniProt P35557+Q14397); assay: qHTS assay for inhibitors of recombinant human GCK-GKRP interaction: ADP-Glo assay (AID 743206)
Summary of the method: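 Pin-transferred compounds meet a 15 nM GST-GCK/15 nM FLAG-GKRP/2 uM S6P mix (dispense concentrations). ATP is then added to 0.4 mM final with 5 mM glucose, and the reaction runs 60 min at room temperature. ADP is quantified luminescently.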

[2] = biological target: T1, Hexokinase-4 (Homo sapiens) + Glucokinase regulatory protein (Homo sapiens); assay: qHTS assay for inhibitors of recombinant human GCK-GKRP interaction: HTRF assay (AID 743207)
Summary of the method: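 Titration screening format: recombinant GST-GCK and FLAG-GKRP at 5 nM, S6P at 2 uM, labelled anti-tag antibodies, 60 min at RT, dual-wavelength HTRF readout.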

[3] = qHTS Assay for Identifying Gametocytocidal Compounds (AID 743244);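 also: actives lower the fluorescent signal which means gametocytes are killed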; conditions: P. falciparum 3D7 stage III-V gametocytes, alamarBlue, 72 h; max response: stronger effect = lower value
Summary of the method: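 Compounds are pinned into medium, gametocytes (stage III–V, 3D7, 20,000 cells/well) added, and plates held 72 h at 37 °C in 5% CO2. AlamarBlue follows for 24 h before fluorescence reading.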

T1 sequence (P35557 whole entry, looked up): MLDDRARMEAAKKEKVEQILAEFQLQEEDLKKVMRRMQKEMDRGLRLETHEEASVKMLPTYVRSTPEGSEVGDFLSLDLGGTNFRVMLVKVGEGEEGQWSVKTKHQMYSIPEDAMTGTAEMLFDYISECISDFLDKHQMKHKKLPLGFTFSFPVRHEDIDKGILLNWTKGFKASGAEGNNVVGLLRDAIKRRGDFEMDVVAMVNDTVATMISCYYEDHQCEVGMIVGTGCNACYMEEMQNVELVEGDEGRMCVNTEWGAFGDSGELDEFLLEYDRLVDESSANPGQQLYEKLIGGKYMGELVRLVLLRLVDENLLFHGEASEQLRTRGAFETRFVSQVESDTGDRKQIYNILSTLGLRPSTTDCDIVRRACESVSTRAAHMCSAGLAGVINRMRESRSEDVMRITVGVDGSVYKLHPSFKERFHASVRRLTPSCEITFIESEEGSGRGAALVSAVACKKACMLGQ
T1 sequence (Q14397 whole entry, looked up): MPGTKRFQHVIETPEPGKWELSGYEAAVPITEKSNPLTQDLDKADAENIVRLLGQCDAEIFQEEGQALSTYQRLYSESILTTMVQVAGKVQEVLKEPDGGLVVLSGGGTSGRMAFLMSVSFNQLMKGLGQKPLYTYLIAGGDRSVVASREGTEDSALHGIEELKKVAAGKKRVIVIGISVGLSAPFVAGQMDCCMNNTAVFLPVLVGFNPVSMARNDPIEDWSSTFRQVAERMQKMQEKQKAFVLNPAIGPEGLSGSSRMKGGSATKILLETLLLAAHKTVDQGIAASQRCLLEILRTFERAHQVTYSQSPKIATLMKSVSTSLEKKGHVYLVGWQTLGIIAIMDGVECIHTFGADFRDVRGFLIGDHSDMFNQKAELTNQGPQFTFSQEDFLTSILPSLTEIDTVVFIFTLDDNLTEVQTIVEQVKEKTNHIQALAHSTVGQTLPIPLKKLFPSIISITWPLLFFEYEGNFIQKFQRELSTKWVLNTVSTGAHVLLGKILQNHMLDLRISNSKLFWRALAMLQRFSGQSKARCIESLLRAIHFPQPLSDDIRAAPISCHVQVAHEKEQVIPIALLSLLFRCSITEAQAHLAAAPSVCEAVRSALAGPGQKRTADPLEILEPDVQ

SMILES | Potency [1] | Potency [2] | max response [3] [%]
O=C(c1ccc2c(c1)OCCO2)N1CCCCC1 | inactive | inactive | 22.1
C[C@H](NC(=O)/C(C#N)=C/c1ccc(O)c(O)c1)c1ccccc1 | inactive | inactive | -11
CC(=O)O[C@H]1Cc2ccccc2N(C(N)=O)c2ccccc21 | – | inactive | 18.2
CCc1ccc2c(-c3cccc(Cl)c3)nc(=O)n(CC)c2n1 | inactive | inactive | –
N#C/C(=C\c1ccc(O)c(O)c1)C(=O)NCCCNC(=O)/C(C#N)=C/c1ccc(O)c(O)c1 | inactive | inactive | 5.33
CCCn1c(=O)c(C)cn2nc(N)nc12 | inactive | inactive | -2.34
O=C(O)/C=C/c1cnc[nH]1 | inactive | inactive | –
O=C(O)C1=CCNCC1 | inactive | – | 2.03
CCCCOC(=O)NS(=O)(=O)c1sc(CC(C)C)cc1-c1ccc(Cn2c(CC)nc3c(C)cc(C)nc32)cc1 | inactive | inactive | –
O=C(O)C1CCNCC1 | inactive | inactive | 10.6
Nc1ccc(CCNc2ncnc3c2ncn3C2OC(CO)C(O)C2O)cc1 (stereo not given) | inactive | inactive | 12.3
N[C@@H](CCC(=O)N[C@H](CSN=O)C(=O)NCC(=O)O)C(=O)O | – | inactive | 16.7
CCCCCCCCCC[Si](C)(C)CCC(=O)NC(Cc1ccc(C)cc1)c1ccccc1 (stereo not given) | inactive | inactive | –
CCCCCC(O)CCCC(=O)O (stereo not given) | inactive | inactive | –
CCCN(CCc1ccccc1)C1CCc2c(O)cccc2C1 (stereo not given) | inactive | inactive | –
c1ccc(C(NCc2cccnc2)(c2ccccc2)c2ccccc2)cc1 | – | inactive | 16.7
Oc1ccc(/C=C/c2ccc(/C=C/c3ccc(O)cc3)c(Br)c2)cc1 | inactive | inactive | –
Cc1cccc(C(=O)NCN2CCN(c3ccccc3C#N)CC2)c1 | inactive | inactive | 20.6
Cc1ccccc1/C=C/C1=NCCN1 | inactive | inactive | –
CC(C)NC[C@H](O)COc1ccc(CC(N)=O)cc1 | – | inactive | 5.76
N[C@H](C(=O)O)c1cc(O)cc(O)c1 | inactive | inactive | –
CCCCCCC/C=C\CCCCCCCCC(=O)O | inactive | inactive | 37.6
C[C@H](O)C(=O)C1=Nc2c(nc(N)[nH]c2=O)NC1 | inactive | – | 13.3
O=c1[nH]c(=S)[nH]c(-c2ccccc2)c1Cc1c(O)ccc2ccccc12 | inactive | inactive | 1.54
C=C1C[C@@]23CC[C@H]4[C@@](C)(CCC[C@@]4(C)C(=O)O)[C@@H]2CC[C@]1(O)C3 | – | inactive | 31.3
C=CCNc1ncnc2ccc(Br)cc12 | inactive | inactive | 27.4
COc1cc(N)c(Cl)cc1C(=O)OCCN1CCCCC1 | inactive | inactive | 4.04
